# Source: PubChem
# TWEAK-Fn14 inh – inhibitors of TWEAK-Fn14 interaction signaling; TWEAK-stimulated Fn14 reporter cells, luciferase luminescence, 8 h; inhibition, % at 10 µM; 2% of 360,000 active; AID 1159606; in the data active = inhibition above about 50%
# Shn3 inh set2 – reduces Shn3 3'UTR luciferase signal in osteoblasts | Clone20 osteoblast Shn3 3'UTR firefly luciferase, 24 h | inhibition, % at 12.5 µM | 0.52% of 360,000 active;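 active = mean inhibition of at least 75% with every replicate also reaching 75%; inconclusive = mean inhibition at least 75% but some replicate below; inactive = mean inhibition below 75%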;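 also: 0% = median of neutral control wells and 100% = pilot-screen positive control compound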
# MITF TRPM1 inh – reduces MITF-dependent TRPM1 promoter luciferase signal; inhibition, % at 12.5 µM; 0.83% of 330,000 active; SK-MEL-5 TRPM1 promoter luciferase, 24 h;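 active = mean inhibition across replicates of 60% or more, whatever share of single replicates reaches that level; inconclusive = some that reach 60%, reason not given; inactive = mean inhibition across replicates below 60%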
# LMP1 NFkB inh – reduces LMP1-driven NF-kappaB luciferase signal | AID 504558 | 0.69% of 350,000 active | LMP1-induced NF-kappaB luciferase reporter cells, luminescence | inhibition, % at 12.5 µM; in the data active = inhibition above about 41%; inconclusive = no clear call, values can overlap the other calls;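 also: 0% = neutral control wells and 100% = reference inhibitor control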
# TROY signal inh – TROY signaling inhibition. inhibition, % at 10 µM. Q293 LMP1-TROYcd NF-kB luciferase reporter, 4 h. 0.98% of 360,000 active;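 active = compounds whose plate-normalised and pattern-corrected inhibition of the luciferase reporter signal at the single screening dose is 50% or more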
# HIF-2a block – inhibitors of HIF-2a; 786-0 RCC cells HIF-2a reporter, luciferase luminescence, overnight; inhibition, % at 18.8 µM; 0.72% of 360,000 active;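 active = inhibition of the luminescence signal of 40% or more relative to plate controls, in a single-dose primary screen at 18.75 µM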
# The depositor's hits bear a star; ? = inconclusive; / = not tested or not shown. Only some compounds are listed: those with a hit (about 3.4% of all), similar ones and a draw of the others.
SMILES,TWEAK-Fn14 inh,Shn3 inh set2,MITF TRPM1 inh,LMP1 NFkB inh,TROY signal inh,HIF-2a block
COc1ccc(-c2cc(-c3ccccc3)no2)cc1,69*,-38,-43,-22,18,-150
COc1ccc(Cl)cc1NC(=O)CCCn1c(=O)c2cccn2c2cccnc21,-20,1,/,4,2,9
CN(CCOc1ccc(Cl)cc1)C(=O)c1cccc(S(=O)(=O)N2CCN(c3ccc(F)cc3)CC2)c1,64*,89*,59,3,13,13
COCCN(CC(=O)Nc1cccc(C)c1C)C(=O)Cc1sc(C)nc1-c1ccc(F)cc1,-12,-19,10,-3,-22,12
CC(/C=N/N1CCN(c2ccc(C)cc2)CC1)=C\c1ccccc1,-1,-15,6,11,7,-3
CCOC(=O)C1=C(COC(=O)c2ccc([N+](=O)[O-])s2)NC(=O)NC1C (centres undefined),-11,8,62*,-5,-32,-10
O=C(Nc1ccc2c(c1)OCCO2)C(c1ccnc2ccccc12)N1CCN(C/C=C/c2ccccc2)CC1 (centres undefined),29,11,/,/,33,-13
COC(=O)C1CCN(Cc2ccc(OCCCN3CCN(c4ccc([N+](=O)[O-])cc4)CC3)cc2)CC1,6,73,2,28,27,4
CN(C)c1ccnc2sc(C(N)=O)c(N)c12,29,10,-10,56*,-21,17
O=C(CCN1C(=O)/C(=C/c2ccccc2F)SC1=S)N[C@@H](CO)Cc1ccccc1,22,-46,5,5,1,8
Cc1nc2cc(-c3ccccc3)nn2c(N)c1-c1ccccc1,74*,4,-28,-14,73*,-118
O=C1COc2cc(S(=O)(=O)CCC(=O)N3CCCCC3)c(Cl)cc2N1,98*,-9,/,-2,3,7
CCn1cc(Cl)c(C(=O)N2N=C(c3ccc4ccccc4c3)CC2c2ccccc2O)n1 (centres undefined),72*,-34,5,0,43,2
O=C(COC(=O)c1ccc2ccccc2c1)NCc1ccccc1,-22,-16,/,-4,16,14
O=C(c1[nH]c(C(F)(F)F)nc1-c1ccccc1)N1CCC(C(O)(c2ccccc2)c2ccccc2)CC1,16,-19,/,/,-8,-9
COc1ccc2c(c1)C(C)(Cc1ccc(C(=O)c3ccccc3)cc1)C(=O)N2 (centres undefined),15,-4,/,/,17,5
O=c1[nH]c(-c2ccccc2F)nc2c1sc(=S)n2Cc1ccccc1,61*,11,2,11,58*,7
Cc1ccccc1NC(=O)CN1C(=O)S/C(=C\c2cccn2-c2cccc(C(=O)O)c2)C1=O,-5,0,3,74*,-6,19
O=c1oc(=S)oc2c1[C@H](c1ccc(Cl)cc1)O[C@H](C1CC1)C2,8,/,/,/,-4,-11
CC(OC(=O)c1cc(S(=O)(=O)N(C)c2ccccc2)ccc1Cl)C(=O)Nc1ccc2c(c1)OCCO2 (centres undefined),24,0,-6,-2,11,15
Cc1cccc(-c2nc(CNC(=O)c3ccco3)cs2)c1,-11,-5,-22,-20,-59,-137
COC(=O)c1nc(NNC(=O)c2ccccc2)sc1-c1ccccc1,82*,7,9,-4,-6,-5
Cc1ccc(S(=O)(=O)N(C)c2ccc(C(=O)NCc3ccccc3F)cc2)cc1,11,4,10,-3,2,0
CC(NC(=O)CSc1nc2ccc(N)cc2s1)c1ccccc1 (centres undefined),21,8,18,1,52*,-22
COc1ccc(/C=C/c2ccc3cccc(O)c3n2)c(OC)c1OC,81*,19,-19,-4,-44,-187
SMILES,TWEAK-Fn14 inh,Shn3 inh set2,MITF TRPM1 inh,LMP1 NFkB inh,TROY signal inh,HIF-2a block
CCOC(=O)Nc1ccc2c(c1)C(=NNC(N)=S)c1ccccc1-2,38,2,-1,-12,48,-65
O=C(O)c1cc(OCc2ccccc2)cc(OCc2ccccc2)c1,8,-7,8,0,5,21
O=C(C=CC(=O)OC1CCCCC1)OC1CCCCC1,7,5,-1,2,-45,6
O=C(Nc1c(-c2ccc3c(c2)OCO3)[nH][nH]c1=O)c1ccc2c(c1)OCO2,-11,4,/,/,-3,-2
C/C(=N/Nc1ccc(C(=O)c2c(C)cc3ccccn23)cc1[N+](=O)[O-])c1ccc(O)cc1,53*,48,7,-2,14,-4
O=C(c1cc(-c2ccc(Br)cc2)on1)N1CCOCC1,55*,-47,-22,2,-2,-114
O=C(NC1(Cc2ccccc2)CCN(Cc2ccc(-c3ccccc3)cc2)C1=O)c1ccccc1 (centres undefined),59*,79,-1,-11,62*,-1
CC(=O)c1cc2cccc(OC3(C)CCN(Cc4ccc5ccccc5c4)C3)c2o1 (centres undefined),-4,14,/,/,-4,-1
CCc1cccc(N=c2c([N+](=O)[O-])nn(-c3ccc4c(c3)OCCO4)n2O)c1,31,0,0,10,55*,-50
O=C(Cn1cc(C(=O)c2ccco2)c2ccccc21)Nc1ccccc1F,5,89*,12,15,-26,11
CC(C)OC1=CC(=O)OC(c2cccc(Cl)c2)C1 (centres undefined),/,/,/,/,/,-17
Cc1ccc(OCCN2CCC2(C)C(=O)Nc2ccc3c(c2)OCO3)cc1 (centres undefined),-8,7,/,/,-14,-41
Cc1ccc(S(=O)(=O)Nc2nc3ccccc3nc2Nc2cccc(S(=O)(=O)N3CCCC3)c2)cc1,69*,26,-4,5,54*,-49
COc1ccccc1C1(CC(=O)O)CCOC(C)(C)C1 (centres undefined),-12,-9,-3,68*,13,10
Cc1ccc(/C(N)=N/OC(=O)c2ccc(Cl)cc2Cl)cc1,79*,5,-19,-6,61*,-108
CC(C)NC(=O)c1ccc2sc([C@@H]3O[C@H](CO)[C@H](O)[C@H](O)[C@H]3O)nc2c1,5,1,/,/,-1,7
O=C1CC(c2ccc3c(c2)OCCO3)Oc2ccccc21 (centres undefined),-11,-55,-99,-5,1,-241
O=S1(=O)CC(N2CCN(CC3CC3)CC2)CN1CCc1ccccc1 (centres undefined),-11,7,/,/,18,-3
O=C(CC(Nc1ccc(Cl)cc1Cl)C(=O)O)c1ccccc1 (centres undefined),95*,20,12,13,87*,29
O=C(Cc1ccc(Cl)cc1)NCC(=O)N1CCCCC1,-5,-2,-2,45*,11,8
CCOC(=O)CNC(=O)C1c2ccccc2Oc2ccccc21,-19,3,-2,-6,13,17
O=C(Cc1ccccc1)Nc1scc(-c2ccccc2)c1C(=O)N1CCOCC1,-6,7,12,-4,-13,-17
CC1C(=O)C(C)C(c2ccccc2)N(N=O)C1c1ccccc1 (centres undefined),7,-3,-10,-3,-17,2
